Assay results from PubChem BioAssay.
Active and inactive are the calls of the source.

How the values were obtained:
Albumin (Bos taurus) = Albumin (Bos taurus) (UniProt P02769); assay: bovine serum albumin binders on microarray, profiling panel, artefact control for SMM control protein annotation, biochemical, small-molecule microarray, Alexa647 label, 635/667 nm fluorescence (AID 1118); details: BSA-A647 binding, fluorescence 635 nm, higher = more signal;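 further: score merges 667 nm emission intensity and signal-to-noise per printed compound spot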
[1] = small-molecule microarray binders of probe aXIP, primary screen, biochemical, NeuroSMM set, 635/667 nm fluorescence (AID 1119); details: higher = more signal, called active from +8 up or from −8 down;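 further: probe is the protein aXip251-270 applied at 1 µg/mL to compound-printed slides; binding of probe to printed compounds measured as 667 nm fluorescence plus signal to noise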
[2] = small-molecule binders of probe aNOTCH3, primary screen, biochemical, small-molecule microarray, 635/667 nm fluorescence (AID 1120); details: higher = more signal;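 further: probe is a biotin-tagged antibody raised against NOTCH3 rather than NOTCH3 protein; score merges spot fluorescence near 667 nm with spot signal to noise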
[3] = small-molecule binders of probe aNOTCH2, primary screen, biochemical, small-molecule microarray, 635/667 nm fluorescence (AID 1121); details: higher = more signal;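 further: score merges feature fluorescence read at 667 nm with its signal to noise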
[4] = molecular target: Carbonic anhydrase 2 (Homo sapiens) (UniProt P00918); assay: CAII small-molecule binders, profiling panel, biochemical, small-molecule microarray, Alexa647-labelled CAII (AID 1122); details: CAII-A647 binding fluorescence, higher = more signal
[5] = COS7 lysate on small-molecule microarray, probe aHis, 635 nm (AID 1123); details: COS7 cell lysate, fluorescence, higher = more signal;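 further: z-score combines 667nm fluorescence intensity with signal-to-noise per printed compound spot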
[6] = compound binding in COS7 lysate, probe aLAP1, primary screen, cell lysate, small-molecule microarray (AID 1124); details: probe aLAP1, fluorescence, higher = more signal;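 further: lysate comes from COS7 cells expressing LAP1 and is applied at 0.3 µg/mL; score merges spot fluorescence near 667 nm with signal-to-noise over triplicate slides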
Sam68 (KHDRBS1) = assay: Sam68 small-molecule binders, primary screen, biochemical, small-molecule microarray, 635 nm fluorescence (AID 1125); details: small-molecule microarray binding, higher = more signal;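 further: score merges 667 nm channel intensity with signal to noise over triplicate slides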
[7] = tested on: Chordin-like protein 2 (CHRDL2); assay: CHRDL2 small-molecule binders, primary screen, biochemical, small-molecule microarray, 635 nm fluorescence (AID 1126); details: small-molecule microarray binding, fluorescence 635 nm; higher = more signal;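 further: printed compound slides probed with Chrdl2 protein at 4 µg/mL for 1 h at 4 C; score merges 667 nm emission intensity with signal to noise over three replicate slides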
[8] = molecular target: Concanavalin-A (Canavalia ensiformis) (UniProt P02866); assay: ConA small-molecule binders, primary screen, artefact control for SMM control protein annotation, biochemical, small-molecule microarray, Alexa647 label, 635 nm (AID 1127); details: ConA-A647 binding fluorescence, higher = more signal;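 further: z combines 667 nm emission intensity with signal-to-noise across three replicate slides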
Chain of Concanavalin-A (Canavalia ensiformis) (P02866 whole entry, looked up): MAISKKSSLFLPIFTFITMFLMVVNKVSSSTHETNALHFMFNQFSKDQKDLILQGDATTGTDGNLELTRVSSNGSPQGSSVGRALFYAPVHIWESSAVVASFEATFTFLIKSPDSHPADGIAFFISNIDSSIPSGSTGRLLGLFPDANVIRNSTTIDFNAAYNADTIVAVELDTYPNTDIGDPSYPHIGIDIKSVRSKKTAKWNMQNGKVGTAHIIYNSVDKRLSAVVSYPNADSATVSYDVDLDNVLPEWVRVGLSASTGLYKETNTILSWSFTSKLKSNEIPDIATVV

Chain of Albumin (Bos taurus) (P02769 whole entry, looked up): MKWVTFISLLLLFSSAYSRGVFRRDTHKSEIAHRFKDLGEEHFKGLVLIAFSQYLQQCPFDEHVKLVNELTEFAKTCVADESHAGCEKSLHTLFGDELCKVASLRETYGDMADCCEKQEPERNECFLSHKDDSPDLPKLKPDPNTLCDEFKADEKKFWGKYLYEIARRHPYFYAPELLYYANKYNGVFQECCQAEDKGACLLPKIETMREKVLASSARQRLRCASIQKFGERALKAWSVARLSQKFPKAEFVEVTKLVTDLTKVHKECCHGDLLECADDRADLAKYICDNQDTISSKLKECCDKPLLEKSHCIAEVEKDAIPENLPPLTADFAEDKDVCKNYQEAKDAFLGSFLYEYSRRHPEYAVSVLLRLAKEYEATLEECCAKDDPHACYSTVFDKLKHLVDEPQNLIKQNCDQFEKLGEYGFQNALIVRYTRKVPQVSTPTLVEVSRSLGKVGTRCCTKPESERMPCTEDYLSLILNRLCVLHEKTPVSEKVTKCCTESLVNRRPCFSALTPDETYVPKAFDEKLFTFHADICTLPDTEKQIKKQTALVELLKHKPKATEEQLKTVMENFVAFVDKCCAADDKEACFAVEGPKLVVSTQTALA

SMILES | composite z-score (Albumin (Bos taurus)) | composite Z-score [1] | composite z-score [2] | composite z-score [3] | composite z-score [4] | composite z-score [5] | composite z-score [6] | composite z-score (Sam68 (KHDRBS1)) | composite z-score [7] | composite z-score [8]
CO[C@H]1O[C@H](CO)[C@@H](OC(=O)CCc2ccccc2)[C@H](OC(=O)c2cc3ccccc3[nH]2)[C@H]1OC(=O)c1cc2ccccc2[nH]1 | 0.777 | -0.134 (inactive) | -0.0284 | -0.223 | 0.68 | 0.78 | -0.206 | 1.22 | 0.453 | 1.09
COCCOC(=O)N1C(=O)[C@@]2(c3cc(C#Cc4ccc(OC)cc4)ccc31)[C@H](c1ccc(OCCO)cc1)N1[C@H](c3ccccc3)[C@H](c3ccccc3)OC(=O)[C@H]1[C@@H]2C(=O)Nc1nc2ccccc2s1 | 0.862 | -0.436 (inactive) | -0.0967 | 0.0402 | 0.309 | 1.3 | 0.176 | 1.29 | -0.122 | 1.13
COC(=O)[C@@]1(Cc2ccccc2CN=[N+]=[N-])N=C(c2ccc(OCCCO)cc2)O[C@H]1c1ccccc1CN=[N+]=[N-] | -0.747 | -0.221 (inactive) | -0.15 | -0.101 | 0.885 | 1.77 | 0.017 | -0.63 | -1.42 | 0.114
CC(C)N1CC=CC23O[C@@H]4/C=C\CCCOC(=O)C4[C@H]2C(=O)N(CCCCCCO)[C@@H]3C1=O (stereo not given in full) | -0.616 | 0.379 (inactive) | -0.277 | -0.0895 | 0.938 | 1.28 | 1.14 | 0.223 | -1.26 | -1.02
C=C(CCCC)C(=O)CC[C@H](OC(=O)c1ccccc1-c1ccccc1C(=O)O)c1ccccc1OCCO | 0.0147 | -0.104 (inactive) | -0.104 | -0.189 | 0.693 | 0.043 | 0.61 | 0.203 | 0.277 | -0.496
C=CC[C@H](OC(=O)Nc1ccc(SC)cc1)c1ccc(OCCO)cc1 | -0.0497 | 0.154 (inactive) | -0.0321 | -0.0996 | 0.655 | -0.365 | 0.656 | -1.12 | 0.0241 | -0.32
C[C@]1(C(=O)NCC(F)(F)F)c2ccccc2C(=O)N(Cc2ccccc2)[C@H]1c1ccc(CO)cc1 | -1.14 | -0.222 (inactive) | -0.221 | -0.123 | 0.448 | -0.145 | 0.498 | -1.22 | -1.7 | 0.0038
C[C@@]12COC[C@]13C=C(Br)[C@H](C2)[C@@]1(CO1)C3=O | -0.717 | 0.112 (inactive) | -0.315 | -0.124 | -0.643 | -0.47 | 0 | -1.91 | -0.211 | -0.858
C=CCC(OC(C)=O)[C@@H]1[C@@H](N(Cc2ccc(-c3ccccc3)cc2)C(=O)Cc2ccc(F)cc2)c2cc(OCCCO)ccc2N1C(=O)Cc1ccc2ccccc2c1 (stereo not given in full) | 0.232 | -0.34 (inactive) | -0.0931 | -0.046 | 0.244 | 1.29 | 0.201 | -0.869 | -0.353 | -0.474
COc1ccc(NC(=O)O[C@H]2[C@@H]3OC(=O)[C@H](Cc4cccc(Br)c4)C/C=C/C[C@@H](Cc4cccc(Br)c4)C(=O)O[C@H]3[C@@H](OC)O[C@@H]2CO)cc1 | 0.259 | 0.878 (inactive) | 0.111 | 0.683 | 0.507 | 0.84 | 0.782 | 0.355 | 0.145 | 0.173
O=C1O[C@H](c2ccccc2)[C@H](c2ccccc2)N2[C@H]1[C@@H](C(=O)N1CCCCCCC1)[C@]1(C(=O)Nc3ccc(C#CC4(O)CCCCCC4)cc31)[C@H]2c1ccccc1OCCO | 0.573 | 9.08 (active) | 2.18 | 1.13 | 1.02 | 5.1 | 1.42 | 1.34 | 1.73 | 0.952
[N-]=[N+]=NC[C@H](Cc1ccccc1)NC(=O)c1ccccc1 | 0.494 | -0.0662 (inactive) | 0.056 | -0.0783 | 0.294 | 0.12 | -0.0013 | -0.258 | 0.433 | -0.855
O=C(O)[C@H]1C[C@H]2C(=O)N[C@@H](Cc3ccccc3)C(=O)N2[C@H]1c1cccc(OCCO)c1 | -1.09 | 0.309 (inactive) | 0.182 | -0.0609 | 0.634 | 0.26 | -0.0699 | 1.05 | 1.01 | 0.95
CC(C)C[C@@H]1NC(=O)CNC(=O)[C@@]23C(=O)N[C@@H](Cc4ccccc4)C2[C@H](C)[C@@]2(C)O[C@H]2C3/C=C/C/C=C\CNC1=O (stereo not given in full) | -0.007 | 0.692 (inactive) | 0.0026 | -0.102 | 0.461 | 0.718 | 0.461 | 1.29 | 0.764 | -0.404
